A selection: hits, their analogues and other compounds. The true share with any hit is near 6.8%.
C diff growth: inhibitors of Clostridium difficile growth | growth activity, negative = inhibition, % at 16 µg/mL (by protocol) | Clostridium difficile clinical isolate growth, OD600, 24 h; active compounds read low | 86,000 tested, 0.25% active;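 active = mean growth activity at or below -80% and every replicate also at or below -80%; inconclusive = mean at or below -80% but some replicate above -80%; inactive = mean growth activity above -80%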;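 note: 0% = DMSO wells and -100% = levofloxacin 16 µg/mL wells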
Pf Dd2 inh: P. falciparum Dd2 growth inhibition; 94,000 tested, 2.3% active; activity change, % at 10 µM; AID 1159554; SYBR Green, 72 h; active compounds read low; in the data active = activity change below about -80%; inconclusive = no clear call, values can overlap the other calls
T cruzi growth-1: blocks T. cruzi growth in NIH3T3 culture; T. cruzi beta-gal in NIH3T3, GalScreen luminescence, 90 h; inhibition, % at 8.34 µM; 77,000 tested, 5.9% active; AID 624255;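 active = mean inhibition above about 93%, with at least 55% of replicates each passing it, limit read from the data, passing the limit was not always enough; inconclusive = only one of those two conditions holds; inactive = neither condition holds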
T cruzi growth-2: blocks T. cruzi growth in NIH3T3 host cells; shares compounds with T cruzi growth-1; inhibition, % at 8.35 µM; 5,600 tested, 72% active; T. cruzi beta-gal in NIH3T3, GalScreen luminescence, 90 h;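 active = mean replicate inhibition above about 95% and at least 55% of replicates individually reaching it, limit read from the data; inconclusive = only one of the two criteria is met; inactive = neither criterion is met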
T cruzi growth-3: blocks T. cruzi growth in NIH3T3 host cells | shares compounds with T cruzi growth-1 | T. cruzi beta-gal in NIH3T3, GalScreen luminescence, 90 h | inhibition, % at 2.09 µM | 5,600 tested, 21% active;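 active = mean inhibition above about 95%, with at least 55% of replicates also reaching it, limit read from the data; inconclusive = meets just one of the two conditions; inactive = meets neither condition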;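 note: plate controls were neutral control median for no effect and positive control median for full effect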
NIH3T3 tox: kills mouse NIH/3T3 fibroblasts; shares compounds with T cruzi growth-1; NIH/3T3 viability, CellTiter-Glo ATP luminescence, 90 h; cytotoxicity (signal decrease), % at 8.35 µM; 5,600 tested, 14% active; AID 651742;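 active = mean signal decrease across replicates above about 35% based on untreated-well scatter, with enough replicates individually passing, limit read from the data; inconclusive = no rule stated though some were filed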;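 note: 0% = median of neutral control wells and 100% = median of positive control wells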
NIH3T3 tox 2: NIH/3T3 (mouse) viability loss | shares compounds with T cruzi growth-1 | NIH/3T3 viability, CellTiter-Glo ATP luminescence, 90 h | inhibition, % at 24.9 µM | 5,600 tested, 56% active | AID 651744;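 active = mean loss of cell viability signal at or above a set limit, and enough replicates individually reaching it; inconclusive = meets only the mean limit or only the replicate share; inactive = meets neither condition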;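 note: 0% = median of neutral control wells and 100% = median of positive control wells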
An asterisk follows results filed as active.

Screening COc1ccc(NC(=O)N(C)C[C@@H]2OCc3cn(nn3)CCCC(=O)N([C@@H](C)CO)C[C@@H]2C)cc1 returned C diff growth -1.9, Pf Dd2 inh -3.0 and T cruzi growth-1 21.6.
C[C@@H]1CN([C@@H](C)CO)C(=O)c2cc(NC(=O)C3CCCCC3)ccc2O[C@@H](C)CCCCO[C@@H]1CN(C)C(=O)Nc1ccc(C(F)(F)F)cc1 was read as C diff growth 10.6, Pf Dd2 inh inconclusive and T cruzi growth-1 92.5.
Screening C[C@H]1CN([C@@H](C)CO)C(=O)c2cc(C#CC(C)(C)O)cnc2O[C@@H]1CN(C)Cc1ccccn1 returned C diff growth -1.2 and Pf Dd2 inh 10.6.
`C[C@@H]1CN([C@H](C)CO)C(=O)Cc2cc(NS(=O)(=O)c3ccc(Cl)cc3)ccc2O[C@H]1CN(C)S(C)(=O)=O` gave C diff growth -2.0, Pf Dd2 inh 12.1 and T cruzi growth-1 0.0.
For O=C(C[C@@H]1CC[C@H]2[C@@H](COC[C@@H](O)CN2C(=O)Nc2ccc(Cl)c(Cl)c2)O1)NCc1ccc(Cl)c(Cl)c1 the results were Pf Dd2 inh -3.1 and T cruzi growth-1 85.9.
Screening C[C@@H]1CN([C@@H](C)CO)S(=O)(=O)c2ccc(C3=CCCCC3)cc2O[C@@H]1CN(C)C(=O)C1CC1 returned C diff growth -6.9, Pf Dd2 inh 5.6 and T cruzi growth-1 65.5.
For CC(C)NC[C@@H]1[C@H](c2ccc(C3=CCCCC3)cc2)[C@H](CO)N1C(=O)NC(C)C the results were C diff growth 46.3, Pf Dd2 inh -41.1, T cruzi growth-1 121.3*, T cruzi growth-2 105.7*, T cruzi growth-3 98.1*, NIH3T3 tox 29.3 and NIH3T3 tox 2 104.7*.
O=C(C[C@@H]1CC[C@H]2[C@@H](COC[C@@H](O)CN2CCC(F)(F)F)O1)NCC1CCCCC1 was read as C diff growth 1.9, Pf Dd2 inh -17.6 and T cruzi growth-1 65.4.
For C[C@H]1CN([C@@H](C)CO)C(=O)Cc2cc(N(C)C)ccc2O[C@@H]1CN(C)Cc1ccc(Cl)c(Cl)c1 the results were C diff growth 2.9, Pf Dd2 inh -30.2, T cruzi growth-1 128.0*, T cruzi growth-2 115.7*, T cruzi growth-3 61.1, NIH3T3 tox 2.9 and NIH3T3 tox 2 100.5*.
Screening C[C@H](CO)N1C[C@H](C)[C@H](CN(C)S(C)(=O)=O)Oc2cc(C#Cc3ccccc3)ccc2S1(=O)=O returned C diff growth 3.0, Pf Dd2 inh -53.8 and T cruzi growth-1 65.3.
Screening C[C@@H]1CCCCO[C@H](CN(C)S(C)(=O)=O)[C@H](C)CN([C@@H](C)CO)C(=O)c2cc(N(C)C)ccc2O1 returned C diff growth 1.5, Pf Dd2 inh -3.3, T cruzi growth-1 108.0*, T cruzi growth-2 51.9, T cruzi growth-3 -12.7, NIH3T3 tox -32.7 and NIH3T3 tox 2 -31.4.
For C[C@@H]1CCCCO[C@@H](CN(C)CC2CCCCC2)[C@H](C)CN([C@@H](C)CO)C(=O)c2cc(NC(=O)Nc3ccc(F)cc3)ccc2O1 the results were C diff growth 6.2, Pf Dd2 inh -74.0, T cruzi growth-1 113.7*, T cruzi growth-2 99.0*, T cruzi growth-3 77.1, NIH3T3 tox 20.5 and NIH3T3 tox 2 106.2*.
Screening CCN(C[C@@H]1N[C@@H](CO)[C@H]1c1ccc(-c2ccc(F)cc2)cc1)C(=O)CN(C)C returned C diff growth -3.3, Pf Dd2 inh -80.5*, T cruzi growth-1 109.3*, T cruzi growth-2 99.6*, T cruzi growth-3 88.7, NIH3T3 tox inconclusive and NIH3T3 tox 2 104.1*.
`O=C(C[C@H]1C[C@@H]2c3cc(NC(=O)NC4CCCC4)ccc3O[C@@H]2[C@@H](CO)O1)NCc1ccc(Cl)cc1` gave C diff growth -1.2, Pf Dd2 inh -24.0, T cruzi growth-1 inconclusive, T cruzi growth-2 103.2*, T cruzi growth-3 42.0, NIH3T3 tox 21.7 and NIH3T3 tox 2 18.2.

High-throughput results: PubChem BioAssay, Broad Institute
